Screening results from PubChem.
An excerpt weighted towards active compounds, which were near 2.4% of everything screened.
Pol eta inh-1 – DNA polymerase eta (human) inhibition; Q9Y253; recombinant Pol eta, fluorescent DNA replication assay; Potency, µM (highest dose often 114 µM), for the others: top-dose activity change, negative = inhibition, actives largely listed as inhibitors; 390,000 tested, 1.2% active; note: % is set by controls: 0 for no effect and ±100 for the full control effect
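Pol eta (10 nM) was preincubated with compounds for 15 min at room temperature, after which fluorescent replication substrate (50 nM final) was added to start the reaction. Fluorescence was read kinetically at 0 and 10 min.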
WRN helicase inh – WRN helicase (human) inhibition | 360,000 tested, 0.46% active | Potency, µM (series often up to 114 µM), for the others: top-dose activity change, negative = inhibition, hits mostly inhibitors | WRN helicase unwinding, fluorescent forked duplex, kinetic; note: % is set by controls: 0 for no effect and ±100 for the full control effect; nearly all actives have a fitted effect of over 55% in size
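Enzyme (20 nM final) and test compound sit together 15 min at room temperature before substrate addition. Substrate is a single-forked duplex oligonucleotide (100 nM) labelled with fluorophore and quencher, with 2 mM ATP; helicase unwinding raises red fluorescence, read kinetically.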
Pol iota inh – blocks human DNA polymerase iota activity; Q9UNA4; Pol iota fluorescent replication assay, 10 min; Potency, µM (doses to about 115 µM), for inactives: at the highest dose activity, negative = inhibition, hits mostly inhibitors; 390,000 tested, 1% active
Target sequence (Q9UNA4 whole entry, looked up): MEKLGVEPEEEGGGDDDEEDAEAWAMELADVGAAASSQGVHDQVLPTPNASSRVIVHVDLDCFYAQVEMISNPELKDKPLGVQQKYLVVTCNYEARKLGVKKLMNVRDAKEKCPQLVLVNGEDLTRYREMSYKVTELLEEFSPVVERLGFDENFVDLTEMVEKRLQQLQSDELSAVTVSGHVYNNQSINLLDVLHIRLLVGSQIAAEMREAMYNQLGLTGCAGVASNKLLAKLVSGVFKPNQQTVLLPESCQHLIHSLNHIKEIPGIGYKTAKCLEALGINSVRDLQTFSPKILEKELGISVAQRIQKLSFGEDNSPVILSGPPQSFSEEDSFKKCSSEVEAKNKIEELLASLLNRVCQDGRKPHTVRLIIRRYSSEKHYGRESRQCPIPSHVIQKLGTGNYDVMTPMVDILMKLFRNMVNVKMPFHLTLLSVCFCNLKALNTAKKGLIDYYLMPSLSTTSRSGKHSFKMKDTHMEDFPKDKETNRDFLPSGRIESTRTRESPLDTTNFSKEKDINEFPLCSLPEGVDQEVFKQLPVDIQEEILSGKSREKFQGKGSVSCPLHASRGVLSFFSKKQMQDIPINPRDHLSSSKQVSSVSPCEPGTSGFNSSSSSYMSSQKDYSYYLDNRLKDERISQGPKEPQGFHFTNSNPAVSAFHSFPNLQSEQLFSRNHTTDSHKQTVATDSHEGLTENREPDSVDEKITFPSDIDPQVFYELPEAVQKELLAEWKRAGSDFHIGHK
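Pol iota at 10 nM preincubated 15 min with compounds at room temperature; reaction started with fluorescent substrate, 50 nM final. Fluorescence read kinetically at 0 and 10 min; buffer-only wells as negative control.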
POLK inh – DNA polymerase kappa (human) inhibition. AID 588579. 400,000 tested, 0.53% active. Potency, µM (doses to about 107 µM), inactives show top-dose activity, negative = inhibition, usual class: inhibitors. purified Pol kappa, fluorescent DNA synthesis assay, 10 min. Q9UBT6; note: % is set by controls: 0 for no effect and ±100 for the full control effect
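Inhibition of 10 nM Pol kappa is measured by a fluorescent read-out at 0 and 10 min following addition of 50 nM substrate (final), with a 15-min room-temperature compound preincubation.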
FEN1 inhibitor – inhibitors of human flap endonuclease 1 | P39748 | Recombinant FEN1 flap cleavage, fluorescence, 15 min | Potency, µM (highest dose often 114 µM), for the others: at the top dose activity change, negative = inhibition, actives largely listed as inhibitors | 390,000 tested, 0.35% active; note: % is set by controls: 0 for no effect and ±100 for the full control effect; nearly all actives have a fitted effect of over 65% in size
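Recombinant FEN1 (10 nM) was preincubated with pin-transferred compounds for 15 min at room temperature, then flap DNA substrate (50 nM final) was added. Plates were read at 0 and 15 min, and normalized concentration–response data were fitted to a four-parameter Hill equation.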
POLB inh – DNA polymerase beta (human) inhibition; Potency, µM (highest dose often 114 µM), without a hit: top-dose activity change, negative = inhibition, hits mostly inhibitors; P06746; Pol beta primer extension/strand displacement, fluorescence kinetic; 340,000 tested, 1.3% active; note: % is set by controls: 0 for no effect and ±100 for the full control effect
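10 nM enzyme + cpd, 15 min RT; start with substrate 50 nM final; read 0 min and after 10 min RT. Corrected, normalized data; 4-parameter Hill curve fit.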
Pol eta inh-2 – Pol eta (human) inhibition, cherry-pick confirmation; shares compounds with Pol eta inh-1; Pol eta primer extension, TAMRA/BHQ fluorescence, 10 min; Potency, µM, most hits filed as inhibitors; 2,600 tested, 64% active
* marks the source's active call; other numbers are inactive results; u = inconclusive; x = not tested or not shown; [ ] = another dose, or the depositor's remark. Calls come from the whole dose curve; as a rule, active = well fitted curve in the direction sought with a large enough effect; inconclusive = small, poorly fitted or top-dose-only effect, or another doubt; inactive = no such curve, though single readings can be large; an effect the other way counts as inactive or inconclusive. Potency is the fitted concentration of half-maximal effect.

SMILES | Pol eta inh-1 | WRN helicase inh | Pol iota inh | POLK inh | FEN1 inhibitor | POLB inh | Pol eta inh-2
CCCCc1ccc(C(=O)O)nc1 | -6.1% | 6.4% | -29.4% | 1.3%[60.1 µM] | 11.3% | 5.4%[57.1 µM] | x
CN(CC(=O)N[C@H](CO)Cc1ccccc1)C(=O)[C@H](CCS(C)=O)NC(=O)[C@@H](N)Cc1ccc(O)cc1 (some centres undefined) | x | x | x | 6.5%[19.4 µM] | x | x | x
CN1C(=O)C(Cc2ccc(OCc3ccccc3)cc2)C(=O)N(C)C1=O | -5.6% | 8.6% | 43.7% | 7.2% | 10.8% | -0.9% | x
C=CCN1C(=O)/C(=C/c2ccc(Br)s2)C(=O)NC1=S | 20µM* | 56.2µM* | 17.8µM* | 79.4µM* | u | u | u
C=CCN1C(=O)/C(=C/c2ccc3c(c2)CCCN3CCC)C(=O)NC1=S | 70.8µM* | 56.2µM* | u | u | -9.9% | u | 67.5*
OC[C@@H]1O[C@H](OC2[C@@H](O)[C@@H](O)[C@@H](O)O[C@@H]2CO)[C@H](O)[C@@H](O)[C@@H]1OC1O[C@H](CO)[C@@H](O)[C@H](O)[C@@H]1O (some centres undefined) | x | x | x | 15.7%[60.1 µM] | x | x | x
Cc1ccc(NC(=O)Cn2c(=O)oc3cc(S(=O)(=O)N4CCCCCC4)ccc32)cc1Cl | 6.5% | x | -14.1% | -15.1%[60.1 µM] | 14.6% | u | x
CCn1ncc(-c2ccnc3cc(C(=O)O)nn23)c1C | 25.1µM* | -4.2%[11.6 µM] | 35.5µM* | -19.9% | -5.5% | u | u
Cc1cccc(N2C(=O)NC(=O)/C(=C\c3cccn3-c3ccc(Cl)cc3)C2=O)c1 | 11.2µM* | u | 22.4µM* | 79.4µM* | 17.1% | 22.4µM* | 60.1*
Cc1c(Cl)cccc1N1C(=O)NC(=O)/C(=C\c2cc(C)n(-c3cccc(C(=O)O)c3C)c2C)C1=O | 35.5µM* | -5.0%[11.6 µM] | 11.2µM* | 79.4µM* | 0.4% | u | u
Cc1ccc(N2C(=O)NC(=O)/C(=C\c3cc(C)n(-c4ccc(C(=O)O)cc4)c3C)C2=O)cc1 | 35.5µM* | -3.7%[11.6 µM] | 25.1µM* | u | -29.9% | u | u
Cc1cc(C)cc(NC(=O)Cn2cc(C(=O)c3cccs3)c3ccccc32)c1 | -21.8% | x | -14.4% | -7.2% | -22.5% | u | x
Cc1cc(/C=C2\C(=O)NC(=O)N(Cc3ccco3)C2=O)c(C)n1-c1ccc(O)cc1 | 20µM* | u | u | 39.8µM* | u | 11.2µM* | u
Cc1cc(/C=C2\C(=O)NC(=O)N(c3cccc(F)c3)C2=O)c(C)n1-c1ccc(C(=O)O)c(Cl)c1 | 14.1µM* | -12.3%[11.6 µM] | u | u | -12.6% | 25.1µM* | 33.8*
Cc1ccc(N2C(=O)NC(=O)/C(=C\c3ccoc3)C2=O)cc1 | 50.1µM* | u | 31.6µM* | u | -29.3% | u | 47.8*
Cc1cc(C=C2C(=O)N(C)C(=O)N(C)C2=O)c(C)n1-c1ccccc1 | 12.1% | 0.8% | -0.7% | -6.7%[60.1 µM] | 13.9% | 2.6% | x
CCCCC[C@@H](/C=C/C=C\C/C=C\C/C=C\CCCC(=O)O)OO | x | x | x | 1.9%[19.4 µM] | x | x | x
O=c1[nH]c(O)c(/C=C2/C=CC(c3cc(Cl)ccc3Cl)=N2)c(=O)[nH]1 | 17.8µM* | -18.5% | 32.2% | -5.8% | u | 17.0% | u
O=C(O)CCC(CP(=O)(O)O)C(=O)O (centres undefined) | x | x | x | 10.7%[60.1 µM] | x | x | x
Cc1ccc(-n2c(C)cc(/C=C3/C(=O)NC(=O)N(Cc4ccco4)C3=O)c2C)cc1 | 50.1µM* | -12.6%[11.6 µM] | 20µM* | u | -4.5% | u | u
C[C@]12[C@H](O)CC3C(CC[C@@H]4C[C@@H](O)CC[C@]34C)[C@@]1(O)CC[C@@H]2C1=CC(=O)OC1 (some centres undefined) | x | x | x | -13.6%[19.4 µM] | x | x | x
